Experimental data taken from article PMC5540273 (PLoS ONE, 2017).

test system: CAMKK2; conditions: concentration: 1 μM, replicates: in singlicate; n = 1
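Note: KINOMEscan kinase panel screen.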

Structure (SMILES) | %Inh [%]
Cc1nccc(-c2c(-c3ccc(F)cc3)ncn2CCCN2CCOCC2)n1.Cl [SB-282975] | 0
O=C1NC(=O)C(c2ccc(Cl)cc2)=C1Nc1cccc(Cl)c1 [SB-317651] | 5
Cc1ccc(NC(=O)Nc2ccccc2)cc1-c1ccc(C(=O)Nc2ccncc2)cc1 [GSK1398471] | 19
O=C(Nc1n[nH]c2nc(-c3cccs3)c(Br)cc12)C1CCCC1 [SB-743341] | 0
COC(=O)C(NC(=O)NC1CCN(c2ccnc(Nc3ccc(F)cc3)n2)C1)c1ccccc1 (centres unmarked) [GSK1379712] | 23
CC(=O)c1cccc(NC(=O)NC2CCN(c3ccnc(Nc4ccc(F)cc4)n3)C2)c1 (centres unmarked) [GSK1379710] | 24
CCc1ccc(-c2ccc3c(c2)-c2n[nH]cc2S(=O)(=O)N3C)cc1 | 6
O=C(Nc1n[nH]c2nc(-c3cccs3)c(Br)cc12)C1CC1 [SB-735297] | 0
COC(=O)C(Cc1ccccc1)NC(=O)NC1CCN(c2ccnc(Nc3ccc(F)cc3)n2)C1 (centres unmarked) [GSK1379714] | 9
CC(C)c1ccc(O)cc1Nc1ccnc2ccc(C(F)(F)F)cc12 [GW482059] | 0
Cc1ccc(NC(=O)c2ccc(Cl)cc2)cc1-c1ccc(C(=O)Nc2ccncc2)cc1 [GSK1398467] | 5
CC(C)c1cc(-c2ccc3c(N)n[nH]c3c2)nc(N)n1 [GSK2250882] | 18
Cn1cnc2c(N)ncnc21 [SKF-97623] | 0
COc1ccc(Nc2nccc(N3CCC(NC(=O)C(C)c4ccc(Cl)cc4)C3)n2)cc1 (centres unmarked) [GSK1379735] | 5
COc1ccc(Nc2nccc(-c3ccc(NC(=O)c4cc5cc(F)ccc5[nH]4)cc3)n2)cc1 [GSK1229496] | 17
CNc1nc(-c2ccc3c(N)n[nH]c3c2)cc(N2C[C@@H](C(=O)NC3CCCCC3)OC[C@H]2C)n1 [GSK2375584] | 35
Cc1ccccc1-c1cc(-c2c[nH]nc2-c2ccccn2)ccn1 [GW680061] | 0
CCn1c(-c2ccccc2)nc2cnccc21 [SB-733416] | 0
c1ccc(-c2ccnc3[nH]ccc23)cc1 [SB-693578] | 11

Structure (SMILES) | %Inh [%]
CC(=O)c1c(C)c2cnc(Nc3ccn(C)n3)nc2n(C2CCCC2)c1=O | 13
O=C(Nc1n[nH]c2cc(-c3ccsc3)ccc12)C1CC1 [SB-732932] | 0
CSc1ccc(-c2nc3n(c2-c2ccncc2)CCC3)cc1 [SKF-105561] | 0
O=C(Nc1n[nH]c2nc(-c3ccco3)c(Br)cc12)C1CCN(Cc2ccccc2)C1.O=C(O)[C@H](O)[C@@H](O)C(=O)O (centres unmarked) [SB-742034] | 25
CNc1nc(-c2ccc3c(N)n[nH]c3c2)cc(N2C[C@@H](C(=O)Nc3ccccc3)CC[C@H]2C)n1 [GSK2298859] | 29
Cn1cncc1C(=O)NC1CCN(c2ccnc(Nc3ccc(F)cc3)n2)C1 (centres unmarked) [GSK1379717] | 32
O=c1cc(N2CCOCC2)nc2n(Cc3ccccc3F)ccn12 [GSK2297428] | 3
CCCCc1nn2ncccc2c1-c1ccnc(NC2CC2)n1 [GW684374] | 14
O=C1NC(=O)C(c2ccc(Cl)cc2)=C1Nc1ccc(O)cc1 [SB-340867] | 0
COc1ccc(Nc2nccc(NCCNC(=O)Nc3cc(C)ccc3C)n2)cc1 [GSK1379899] | 0
CC[C@@H]1CO[C@H](C(=O)Nc2ccccc2)CN1c1cc(-c2ccc3c(N)n[nH]c3c2)nc(NC)n1 [GSK2376236] | 22
COc1cccc(CNC(=O)NC2CCN(c3ccnc(Nc4ccc(F)cc4)n3)C2)c1 (centres unmarked) [GSK1379723] | 78
Cc1ccc(NC(=O)Nc2ccc(Cl)c(C(F)(F)F)c2)cc1-c1ccc(C(=O)Nc2ccncc2)cc1 [GSK1398470] | 0
Nc1ncnc2occ(-c3ccc4c(c3)CCN4C(=O)Cc3cc(F)ccc3F)c12 [GSK2645446] | 13
Fc1ccc(-c2nc3n(c2-c2ccncc2)CCS3)cc1 [GI98581] | 0
Cc1ccc(NC(=O)Nc2ccccc2F)cc1-c1ccc(C(=O)Nc2ccncc2)cc1 [GSK1398477] | 31
Cc1c(Cn2c(C)c(C)n3c(=O)cc(N4CCOCC4)nc23)cccc1C(F)(F)F [GSK2328680] | 10
COc1ccc(Nc2nccc(N3CCC(NC(=O)c4cc5ccccc5s4)C3)n2)cc1 (centres unmarked) [GSK1379738] | 2

test system: CASK; conditions: concentration: 1 μM, replicates: in singlicate; n = 1

Structure (SMILES) | %Inh [%]
Cc1nccc(-c2c(-c3ccc(F)cc3)ncn2CCCN2CCOCC2)n1.Cl [SB-282975] | 21
O=C1NC(=O)C(c2ccc(Cl)cc2)=C1Nc1cccc(Cl)c1 [SB-317651] | 27
Cc1ccc(NC(=O)Nc2ccccc2)cc1-c1ccc(C(=O)Nc2ccncc2)cc1 [GSK1398471] | 0
O=C(Nc1n[nH]c2nc(-c3cccs3)c(Br)cc12)C1CCCC1 [SB-743341] | 12
COC(=O)C(NC(=O)NC1CCN(c2ccnc(Nc3ccc(F)cc3)n2)C1)c1ccccc1 (centres unmarked) [GSK1379712] | 2
CC(=O)c1cccc(NC(=O)NC2CCN(c3ccnc(Nc4ccc(F)cc4)n3)C2)c1 (centres unmarked) [GSK1379710] | 6
CCc1ccc(-c2ccc3c(c2)-c2n[nH]cc2S(=O)(=O)N3C)cc1 | 29
O=C(Nc1n[nH]c2nc(-c3cccs3)c(Br)cc12)C1CC1 [SB-735297] | 13
COC(=O)C(Cc1ccccc1)NC(=O)NC1CCN(c2ccnc(Nc3ccc(F)cc3)n2)C1 (centres unmarked) [GSK1379714] | 4
CC(C)c1ccc(O)cc1Nc1ccnc2ccc(C(F)(F)F)cc12 [GW482059] | 0
Cc1ccc(NC(=O)c2ccc(Cl)cc2)cc1-c1ccc(C(=O)Nc2ccncc2)cc1 [GSK1398467] | 16
CC(C)c1cc(-c2ccc3c(N)n[nH]c3c2)nc(N)n1 [GSK2250882] | 21
Cn1cnc2c(N)ncnc21 [SKF-97623] | 7
COc1ccc(Nc2nccc(N3CCC(NC(=O)C(C)c4ccc(Cl)cc4)C3)n2)cc1 (centres unmarked) [GSK1379735] | 48
COc1ccc(Nc2nccc(-c3ccc(NC(=O)c4cc5cc(F)ccc5[nH]4)cc3)n2)cc1 [GSK1229496] | 0
CNc1nc(-c2ccc3c(N)n[nH]c3c2)cc(N2C[C@@H](C(=O)NC3CCCCC3)OC[C@H]2C)n1 [GSK2375584] | 12
Cc1ccccc1-c1cc(-c2c[nH]nc2-c2ccccn2)ccn1 [GW680061] | 25
CCn1c(-c2ccccc2)nc2cnccc21 [SB-733416] | 18
c1ccc(-c2ccnc3[nH]ccc23)cc1 [SB-693578] | 26

Structure (SMILES) | %Inh [%]
CC(=O)c1c(C)c2cnc(Nc3ccn(C)n3)nc2n(C2CCCC2)c1=O | 12
O=C(Nc1n[nH]c2cc(-c3ccsc3)ccc12)C1CC1 [SB-732932] | 23
CSc1ccc(-c2nc3n(c2-c2ccncc2)CCC3)cc1 [SKF-105561] | 3
O=C(Nc1n[nH]c2nc(-c3ccco3)c(Br)cc12)C1CCN(Cc2ccccc2)C1.O=C(O)[C@H](O)[C@@H](O)C(=O)O (centres unmarked) [SB-742034] | 40
CNc1nc(-c2ccc3c(N)n[nH]c3c2)cc(N2C[C@@H](C(=O)Nc3ccccc3)CC[C@H]2C)n1 [GSK2298859] | 24
Cn1cncc1C(=O)NC1CCN(c2ccnc(Nc3ccc(F)cc3)n2)C1 (centres unmarked) [GSK1379717] | 14
O=c1cc(N2CCOCC2)nc2n(Cc3ccccc3F)ccn12 [GSK2297428] | 79
CCCCc1nn2ncccc2c1-c1ccnc(NC2CC2)n1 [GW684374] | 0
O=C1NC(=O)C(c2ccc(Cl)cc2)=C1Nc1ccc(O)cc1 [SB-340867] | 4
COc1ccc(Nc2nccc(NCCNC(=O)Nc3cc(C)ccc3C)n2)cc1 [GSK1379899] | 0
CC[C@@H]1CO[C@H](C(=O)Nc2ccccc2)CN1c1cc(-c2ccc3c(N)n[nH]c3c2)nc(NC)n1 [GSK2376236] | 8
COc1cccc(CNC(=O)NC2CCN(c3ccnc(Nc4ccc(F)cc4)n3)C2)c1 (centres unmarked) [GSK1379723] | 27
Cc1ccc(NC(=O)Nc2ccc(Cl)c(C(F)(F)F)c2)cc1-c1ccc(C(=O)Nc2ccncc2)cc1 [GSK1398470] | 0
Nc1ncnc2occ(-c3ccc4c(c3)CCN4C(=O)Cc3cc(F)ccc3F)c12 [GSK2645446] | 0
Fc1ccc(-c2nc3n(c2-c2ccncc2)CCS3)cc1 [GI98581] | 20
Cc1ccc(NC(=O)Nc2ccccc2F)cc1-c1ccc(C(=O)Nc2ccncc2)cc1 [GSK1398477] | 17
Cc1c(Cn2c(C)c(C)n3c(=O)cc(N4CCOCC4)nc23)cccc1C(F)(F)F [GSK2328680] | 16
COc1ccc(Nc2nccc(N3CCC(NC(=O)c4cc5ccccc5s4)C3)n2)cc1 (centres unmarked) [GSK1379738] | 21
